Test results published in ChEMBL document CHEMBL3988442, “University of Dundee, Small-Polar-MMV Screening Library” (2021).
The whole screen tested about 48,000 compounds, of which about 13,000 (27%) showed an effect of 50% or more. This is one part of the list.

Each compound was assayed on Wolbachia pipientis (assay: Anti-Wolbachia Cell-Based Screen). Details: 5 µM.
Assay type: functional
Parameters: scale not given: in the data most compounds retested in dose-response had high values

Row | SMILES | Percent Effect
1 | Cc1cc(O)cc2c(=O)oc(CC(C)O)cc12 (stereo not drawn) | -7.016%
2 | COc1cccc(CN2CC[C@H]3[C@@H](C2)[C@H](c2ccsc2)CN3C(C)=O)c1 | 146.6%
3 | c1ccc(CCCN2CCN(c3ccc4nncn4n3)CC2)cc1 | 101.5%
4 | CN(C)CCOCC1CN(CC2CCOCC2)Cc2nnn(C)c21.O=C(O)C(F)(F)F.O=C(O)C(F)(F)F (stereo not drawn) | 0.5849%
5 | CN1C[C@@H](COCC2CC2)[C@H]2CCN(Cc3ccco3)CC[C@H]2C1=O.O=C(O)C(F)(F)F | -15.86%
6 | Cc1ncccc1C(=O)Nc1cccc2c1C(=O)NC2 | -1.694%
7 | O=C(c1cscn1)N1CC[C@H]2[C@@H]1CCC(=O)N2c1ccccc1 | 5.214%
8 | CCOc1cccc(CCNC(=O)Cc2cccc(O)c2)n1 | 19.48%
9 | Cc1nccc(CN2CCC(c3nnsc3S(C)(=O)=O)CC2)n1 | 2.937%
10 | CN(C)C(=O)C1CCC2(CCN(C(=O)Nc3ccc(F)cc3)CC2)O1 (stereo not drawn) | 104.3%
11 | O=S(=O)(NCCC(O)c1cccs1)c1ccccc1 (stereo not drawn) | 2.573%
12 | Cc1c[nH]nc1C1CCCN1Cc1ncc[nH]1.O=CO (stereo not drawn) | 85.61%
13 | COC[C@]12COC[C@H]1CN(S(=O)(=O)c1cccnc1)C2 | 6.326%
14 | CNC(=O)CN1CCC(NC2CSCCc3ccccc32)CC1 (stereo not drawn) | 0.2819%
15 | CN(C)c1cc(C2CCCN(C(=O)c3ccc(=O)[nH]n3)C2)ccn1 (stereo not drawn) | 139.8%
16 | Cc1cc(CN2CCN(C(=O)NCc3nc(C)cs3)CC2)on1 | -3.882%
17 | CCn1ccnc1CN1CCOC(CNc2cccnn2)C1 (stereo not drawn) | 10.18%
18 | COc1ccc(CC(=O)N2CC[C@@]3(O)CCNC[C@H]3C2)c(OC)c1 | -12.62%
19 | CC[C@H]1CN(C(=O)C(C)(C)C)CC[C@H]1CC(=O)O | 0.9693%
20 | CCN1CCCC1(C)c1nc(C)cc(N)n1 (stereo not drawn) | 113.3%
21 | CCN(Cc1ccccc1)C(=O)CN1CCCC(Cn2cncn2)C1 (stereo not drawn) | 3.711%

Row | SMILES | Percent Effect
22 | CN(Cc1cc(Br)cn1C)C(=O)c1cc(Cl)ccn1 | -3.777%
23 | O=C(c1cc2c(s1)CCOC2)N1CCCC1Cn1cccn1 (stereo not drawn) | 107.9%
24 | O=C(Cn1cccnc1=O)NC(Cc1ccsc1)c1nccs1 (stereo not drawn) | 149.8%
25 | CC1CCCN(Cc2coc(-c3cccc(F)c3)n2)C1 (stereo not drawn) | -1.096%
26 | Cc1ccc(C(=O)N2CCN(CC(O)c3ccc(F)cc3)CC2)s1 (stereo not drawn) | -1.791%
27 | CC(CNS(N)(=O)=O)c1ccc(F)c(F)c1 (stereo not drawn) | -14.37%
28 | COc1ccc(OC)c(CNC2CCCN(c3cccnn3)C2)c1 (stereo not drawn) | -14.68%
29 | CSCc1cc(F)ccc1CNCc1ccncc1 | 99.15%
30 | Cc1cc(C)c(OCC(=O)NS(=O)(=O)c2c(C)noc2C)c(C)c1 | 0.8796%
31 | Cn1ncc2c1CCCC2NCc1cnc(-c2ccccc2)nc1 (stereo not drawn) | -0.06204%
32 | c1ccc(COCCN2CCc3[nH]cnc3C2c2ccco2)cc1 (stereo not drawn) | -0.996%
33 | COCCC1(CNC(=O)NCC2CCC2)CCC1 | -13.86%
34 | COc1ccc2c(=O)n(CC3CCCCN3C)ccc2c1OC (stereo not drawn) | -25.61%
35 | COCCCN(CCOC)C(=O)Nc1ccccc1-n1cccn1 | 144.2%
36 | CC(C)=CCC/C(C)=C/CN1CCN(C)C2(CCNC(=O)CC2)C1 (stereo not drawn) | 14.94%
37 | COc1ccnc(N2CCCN(C(=O)Cc3ccc(C)s3)CC2)n1 | 128.9%
38 | O=C(CCn1cc(Cl)cn1)Nc1ncccn1 | -3.476%
39 | O=C1CC2(CCN(C(=O)Cc3cc4c(cc3Cl)OCCO4)C2)C(=O)N1 (stereo not drawn) | -1.867%
40 | Cc1cc(C)n(-c2ccc(C(=O)NCC(CO)Cc3ccco3)cc2)n1 (stereo not drawn) | 116.9%
41 | COc1cccc(CCNC(=O)CN2CCCC2c2noc(C)n2)c1 (stereo not drawn) | -3.314%
42 | COc1ccccc1C(C)CC(=O)N1CC[C@H](O)C1 (stereo partly drawn) | 18.86%

Row | SMILES | Percent Effect
43 | Cc1ccc(CC(=O)N2Cc3nccn3CC(Cn3cccn3)C2)cc1 (stereo not drawn) | -9.367%
44 | Cc1nc2c(C#N)cnn2c(C)c1CCC(=O)N(C)C(C)C(C)C (stereo not drawn) | 7.938%
45 | Cc1[nH]c(-c2ccccc2)nc1C(=O)N1CCC(O)(CO)CC1 | -2.686%
46 | CCN(CC)C(=O)C1CCCN1C(=O)c1cccc(-n2cnnn2)c1 (stereo not drawn) | 98.96%
47 | CN(Cc1noc2c1CCCC2)C(=O)Cn1cnc2ccccc2c1=O | 0.7727%
48 | Cc1nn(C)c(C)c1C(C)NC(=O)Nc1cccnc1N1CCCC1 (stereo not drawn) | 8.996%
49 | Cn1c(CN2CCCCC2)nnc1C1CCCN(C(=O)CCC(N)=O)C1 (stereo not drawn) | 11.64%
50 | N#Cc1cc2c(=O)n(CC(O)C(F)(F)F)ccc2[nH]c1=O (stereo not drawn) | -28.05%
51 | O=C(c1cc(=O)[nH][nH]1)N1CCCC2(CCC(=O)N(C3CCCC3)C2)C1 (stereo not drawn) | -4.852%
52 | COCCC1CCCCN1Cc1nc(Cc2cccc(F)c2)no1 (stereo not drawn) | 4.701%
53 | CCN(Cc1cccc2c1OCO2)C(=O)NCc1ccccn1 | 102.4%
54 | OCCO[C@H]1C[C@@H](O)C12CCN(Cc1nc(C(F)(F)F)no1)CC2 | 99.64%
55 | COc1cccc(CC(=O)N2CC[C@@H]3NC(=O)CC[C@@H]32)c1 | -6.606%
56 | O=C(c1cccnc1N1CCOC(c2ccc(F)cc2)C1)N1CCCC1 (stereo not drawn) | 5.755%
57 | O=C(Cc1cccc(Cl)c1)Nc1cnccc1SCCCO | 7.035%
58 | CCN(CC)c1ncccc1CNC(=O)c1cc2nc(C)cc(C)n2n1 | -11.51%
59 | CN1CCN(C2CCN(Cc3ccc(Cl)s3)CC2)C1=O | -8.107%
60 | CC(C)(NS(C)(=O)=O)c1nc(-c2ccncc2)no1 | 92.68%
61 | Cc1cnn(C2CCCN(C(=O)Cn3ccc(=O)n(C)c3=O)C2)c1 (stereo not drawn) | -20.71%
62 | CCOc1nnc(CN(CC)CC(=O)Nc2c(F)cccc2F)s1 | 97.11%
63 | CCC(=O)N1CCC(Cc2cnc(Nc3cnccn3)cn2)CC1 | 88.17%
